# Rows were chosen to be rich in hits. Some 7.5% of all compounds tested hit in one or more screens of this group.
# ELG1 genotoxic: induces genotoxicity in HEK293T cells with luciferase-tagged ELG1 | HEK293T ELG1-luciferase reporter, luminescence, 16 h | Potency, µM (top dose mostly 46 µM), inactives show at the top dose activity change, positive = activation, actives largely listed as activators | 330,000 tested, 1.3% active | AID 504466; further: % of control where 0% means no effect; nearly all actives have a fitted effect of over 60% in size
#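 ELG1-luciferase HEK293T cells, 2,000/well; compound pinned in; 16 hr, 37 °C, 5% CO2; ONE-Glo, 30 min RT; luminescence on CCD imager.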
# KinaseGlo FLuc: counter-screen: inhibitors of Kinase-Glo firefly luciferase. Kinase-Glo luciferase, ATP luminescence, 8 min. AID 1379. 200,000 tested, 0.28% active. Potency, µM (highest dose often 38.3 µM), for the others: at the top dose activity change, negative = inhibition, usual class: inhibitors. Q27757; further: on the % scale 0 is the no-effect control and ±100 the full control effect; nearly all actives have a fitted effect of over 60% in size
#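 Compound is pinned into ATP-containing buffer (10 uM ATP, imidazole pH 7.2, 7 mM MgCl2). Kinase-Glo luciferase reagent is then added. Light output is recorded following an 8-min room-temperature incubation.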
# FLuc counter: firefly luciferase modulation, counter-screen for miR-21 project; AID 588342; 360,000 tested, 6.9% active; Potency, µM (titrated, usually from 57.5 µM), inactives show at the highest dose activity change, negative = inhibition, usual class: inhibitors; purified FLuc, Km substrates, luminescence inhibition;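 further: plate controls were vehicle for no effect and reference inhibitor for full effect; nearly all actives have a fitted effect of over 55% in size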
# Target sequence (P08659 whole entry, looked up): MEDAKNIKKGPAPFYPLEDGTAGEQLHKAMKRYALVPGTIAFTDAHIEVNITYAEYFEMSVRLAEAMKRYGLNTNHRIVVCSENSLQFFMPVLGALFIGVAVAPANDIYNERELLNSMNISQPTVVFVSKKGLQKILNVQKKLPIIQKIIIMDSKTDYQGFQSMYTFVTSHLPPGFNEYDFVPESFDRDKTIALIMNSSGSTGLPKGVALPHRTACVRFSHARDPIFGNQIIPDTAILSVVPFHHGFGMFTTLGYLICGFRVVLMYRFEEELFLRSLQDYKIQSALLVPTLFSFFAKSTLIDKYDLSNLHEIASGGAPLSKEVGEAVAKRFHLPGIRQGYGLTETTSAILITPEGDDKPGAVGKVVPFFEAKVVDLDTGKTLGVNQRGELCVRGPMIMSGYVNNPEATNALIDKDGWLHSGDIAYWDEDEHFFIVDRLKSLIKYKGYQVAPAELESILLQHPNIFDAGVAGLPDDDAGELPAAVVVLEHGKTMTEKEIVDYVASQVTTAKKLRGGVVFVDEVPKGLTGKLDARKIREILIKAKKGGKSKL
#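 Biochemical qHTS of compounds, final roughly 60 µM downward over six points, against 10 nM purified firefly luciferase using Km concentrations of substrates (10 uM D-luciferin, 10 uM ATP) in Tris acetate pH 7.5 buffer; luminescence output.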
# SMN2 splice enh: increases expression of the SMN2 splice variant; AID 1458; HEK293 SMN2-luciferase splicing reporter, luminescence, 30-36 h; 210,000 tested, 2.8% active; Potency, µM (top dose mostly 46.1 µM), for the others: at the top dose activity change, positive = activation, actives largely listed as activators; further: % of control where 0% means no effect; nearly all actives have a fitted effect of over 55% in size
#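 qHTS luciferase splicing reporter: luminescence rises when SMN2 exon 7 is included in transfected HEK293 cells. Compound exposure lasted 30-36 h at 37C, with 4.5 mM final sodium butyrate as control, followed by a ONE-Glo read.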
# NPC1 promoter act: activates the NPC1 promoter | 320,000 tested, 2.4% active | Potency, µM (series often up to 9.22 µM), for the others: at the highest dose activation, hits mostly activators | AID 485313 | Huh7 NPC1 promoter luciferase reporter, 24 h; further: % of control where 0% means no effect; nearly all actives have a fitted effect of over 60% in size
#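 NPC1 promoter–luciferase Huh7 cells; 24 h compound; luminescence.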
# Rab9 promoter act: Rab9 promoter activation | Huh7 Rab9 promoter-luciferase reporter, luminescence, 24 h | Potency, µM (titrated, usually from 9.22 µM), for inactives: at the highest dose activation, negative = inhibition, usual class: activators | 320,000 tested, 2.8% active; further: % of control where 0% means no effect; nearly all actives have a fitted effect of over 60% in size
#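 Huh7 cells stably carrying Rab9 promoter–luciferase reporter, plated 1500 cells/well, compound added after 2 h and incubated 24 h at 37 °C; luciferase luminescence then read after 10 min with detection reagent.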
# An asterisk follows results filed as active; ? = inconclusive; nt = not tested or not shown; [ ] = remark or other dose. The call rests on the fitted dose curve; in most records, active means well fitted curve in the direction sought with a large enough effect; inconclusive means small, poorly fitted or top-dose-only effect, or another doubt; inactive means no such curve, though single readings can be large; an effect the other way counts as inactive or inconclusive. Potency means the concentration at half of the fitted maximal effect.
SMILES,ELG1 genotoxic,KinaseGlo FLuc,FLuc counter,SMN2 splice enh,NPC1 promoter act,Rab9 promoter act
COc1cc(/C=C2\SC(=S)N(C(C(=O)O)c3ccccc3)C2=O)ccc1O (stereo not drawn),0.4%,nt,19µM*,nt,1.2%,1.5%
O=C(Oc1cccc(/C=N/Nc2nc(Nc3ccccc3)nc(N3CCOCC3)n2)c1)c1ccco1,-0.3%,-1.0%,7.57µM*,19.3%,6.6%,0.0%
Cc1cccc(C(=O)Nc2cccc(OCc3cc(=O)n4cccc(C)c4n3)c2)c1,nt,nt,3.5%,nt,nt,nt
COc1ccc(/C(C)=N/NC(=O)CNC(=O)/C=C\c2ccccc2)c(OC)c1,0.8%,nt,-1.4%,nt,-1.6%,-0.4%
Fc1cccc(Cc2noc(CN3CCCCC3c3ccccn3)n2)c1 (stereo not drawn),?,-0.4%,23.9µM*,nt,?,?
O=C(Nc1nc2ccc(F)cc2s1)Oc1ccccc1,7.5%,nt,-14.5%,nt,1.5%,-1.4%
Cc1nc(C)c(-c2ccc(SCc3ccccc3F)nn2)s1,?,nt,10.7µM*,nt,?,?
C(=N\Nc1nc2ccccc2[nH]1)/c1ccccc1,?,-6.6%,10.7µM*,12.6µM*,?,?
CCCNc1ncnc2c1cnn2-c1ccc(OC)cc1,2.2%,-0.7%,5.36µM*,-2.7%,0.501µM*,0.398µM*
O=C(c1ccco1)N1CCN(CCCCOc2cccc3ccccc23)CC1,-4.1%,2.1%,-0.5%,-8.9%,-1.2%,0.5%
COCCn1c(SCC(=O)Nc2cc(C)on2)nnc1C(C)C,-2.4%,nt,0.3%,nt,-7.8%,-0.1%
COc1cccc(C(=O)N2CCN(Cc3ccc(OC)cc3OC)CC2)c1,-3.9%,nt,-1.9%,nt,-7.3%,-0.9%
Cc1ccc(Nc2nc(N)c3ccccc3n2)cc1C,?,nt,0.536µM*,nt,0.501µM*,0.501µM*
COc1cc(/C=C2/C(=O)NN(c3ccc(Cl)c(Cl)c3)C2=O)cc([N+](=O)[O-])c1O,0.3%,nt,?,nt,-2.7%,-1.8%
CCOc1ccc(-c2nnc(SCC(=O)NC3CC3)o2)cc1,6.9%,nt,?,nt,-8.5%,-6.9%
C/C(=N\NC(=O)c1c(Br)c(C)nn1C)c1cccc(NC(=O)c2ccccc2F)c1,0.2%,1.2%,?,8.8%,1.7%,-0.2%
COc1ccc2cc3cc(C(=O)N4CC(C)CC(C)C4)oc3nc2c1 (stereo not drawn),4.8%,nt,?,nt,23.1%,?
c1ccc(C(Cc2nc(-c3ccccn3)no2)c2ccccc2)cc1,4.3%,0.8%,?,29.2%,?,?
CCc1nnc(NS(=O)(=O)c2ccc(NC(=O)c3ccccc3O)cc2)s1,0.5%,nt,?,nt,-2.5%,-3.2%
O=C1c2nc3cc(-c4ccco4)[nH]n3c(=O)c2CN1C1CCCCC1,?,nt,2.39µM*,nt,28.4%,14.4%
CCOc1ccc(N(C)c2ccc(/C=C3/SC(=S)NC3=O)cc2)cc1,-1.9%,nt,?,nt,-0.4%,-4.0%
COc1ccc(C(=O)NCC2OCCc3ccccc32)c(O)c1 (stereo not drawn),?,1.8%,21.3µM*,?,28.0%,?
COc1cc2nc(C3CCC3)nc(N3CCN(c4ccccc4OC)CC3)c2cc1OC,-11.6%,-5.7%,1.1%,-19.0%,-11.9%,-3.1%
COc1cccc(/C=C/C(=O)OCC(=O)Nc2ccc(Cl)c(S(=O)(=O)N(C)C)c2)c1OC,2.1%,1.4%,13.5µM*,5.0%,-0.3%,-2.0%
CC1CCN(S(=O)(=O)c2cccc(C(=O)NNC(=O)c3ccco3)c2)CC1,-1.3%,nt,1.6%,nt,0.3%,1.5%
SMILES,ELG1 genotoxic,KinaseGlo FLuc,FLuc counter,SMN2 splice enh,NPC1 promoter act,Rab9 promoter act
COc1ccccc1COc1ccc2c(C)c(CCC(=O)O)c(=O)oc2c1C,4.6%,nt,23.9µM*,nt,-1.5%,2.7%
Cc1cccc(NC(=O)c2sc(C)nc2C)c1,15.0%,-20.5%,23.9µM*,?,?,?
CCCCCOc1c(Cl)cc(C(=O)N(Cc2ccc(C)o2)C2CCS(=O)(=O)C2)cc1Cl (stereo not drawn),nt,nt,-6.7%,-25.6%,nt,nt
CCOc1c(Cl)cc(C(=O)Nc2ccccc2C(=O)O)cc1Cl,0.6%,-2.7%,19µM*,?,24.8%,?
Cc1ccc(C(=O)Nc2nnc(C)s2)cc1,-2.4%,-6.2%,12µM*,14.1µM*,3.55µM*,3.16µM*
CCn1c(SCC(=O)c2ccc3c(c2)OCCO3)nnc1-c1ccco1,-1.2%,4.1%,8.49µM*,20.7%,1.5%,0.1%
COc1ccc(-c2cc(C(=O)Nc3cccc(O)c3)no2)cc1,?,nt,0.379µM*,nt,?,3.98µM*
Cc1cc(Cl)ccc1OCC(=O)Nc1cccc(S(=O)(=O)NC2=NCCCCC2)c1,-5.4%,nt,13.5µM*,nt,8.3%,1.0%
CSCCC(NC(=O)c1ccco1)C(=O)NC1CCCCCC1 (stereo not drawn),8.5%,nt,1.5%,nt,-0.2%,-2.8%
C/C(=N\Nc1nc2ccccc2[nH]1)c1ccc(N2CCOCC2)cc1,9.6%,-13.4%,1.07µM*,?,3.98µM*,?
O=C(Nc1cccc(-c2nc3ncccc3o2)c1)c1ccccc1,-4.6%,1.0%,?,-31.1%,0.5%,2.2%
Cc1cc(C)n(/N=C/c2ccc(C(C)C)cc2)c(=O)c1C#N,-1.9%,-0.1%,?,8.4%,0.4%,-1.5%
CN(CC(=O)Nc1ccc(Cl)c(Cl)c1)C(=O)c1cccc2cccnc12,0.4%,nt,2.7%,nt,-4.8%,4.4%
CC1(C)[C@@H](OC(=O)CCC(=O)O)CC[C@@]2(C)[C@H]1CC[C@@]1(C)[C@H]2C(=O)C=C2[C@H]3C[C@](C)(C(=O)O)CC[C@]3(C)CC[C@@]21C,nt,-3.9%[17.1 µM],nt,-0.5%[20.6 µM],nt,nt
COc1ccc(CC(=O)Nc2ccc(-c3csc(C)n3)cc2)cc1,1.9%,-4.2%,-5.7%,nt,1.4%,0.8%
COC(=O)N1CCC2(CC1)CN(c1ccccc1)C2,nt,-0.4%,nt,-4.5%,nt,nt
O=C(NCCN1CCOCC1)c1cc(-c2ccc(F)cc2)on1,9.9%,-0.4%,-0.6%,-21.6%,12.2%,19.1%
Cc1ccccc1C(=O)Oc1cccc2c(O)cccc12,-0.8%,nt,?,nt,8.4%,7.2%
O=c1c(Cc2ccc(Cl)cc2)c(O)ccn1Cc1cccs1,-1.9%,1.3%,-9.1%,2.3%,-3.4%,0.0%
O=C(CCN1C(=O)C2CCCCC2C1=O)Nc1nc2ccc(F)cc2s1 (stereo not drawn),?,nt,0.849µM*,nt,0.631µM*,0.398µM*
CCC(C)Sc1ccc([C@@H]2[C@H]3C(=O)N(CC)C(=O)[C@H]3[C@]3(C(=O)OC)CCCN23)cc1OC (stereo partly drawn),-1.6%,nt,0.1%,nt,-2.2%,0.3%
Cc1ccc(OCC(=O)Nc2sc3c(c2C#N)CCC3)cc1,?,-3.1%,4.78µM*,5.2%,?,?
Cc1ccccc1OCC(O)Cn1nnc2ccccc21 (stereo not drawn),?,3.0%,21.3µM*,11.2µM*,?,3.55µM*
CCN(CC)c1ccc(/C=N/NC(=O)c2ccc3c(c2)OCCO3)cc1,3.7%,nt,7.57µM*,nt,15.4%,-0.1%
CC(NC(=O)/C(=C\c1cccc([N+](=O)[O-])c1)NC(=O)c1ccco1)C(=O)O (stereo not drawn),-0.9%,-6.0%,15.1µM*,-20.7%,-1.3%,2.2%
CC(=O)[C@]1(O)Cc2c(O)c3c(c(O)c2[C@@H](O[C@H]2C[C@H](N)[C@H](O)[C@H](C)O2)C1)C(=O)c1c(O)cccc1C3=O,nt,-12.2%[39.9 µM],nt,nt,nt,nt

# From PubChem
